Compounds with a hit are over-represented: about 2.5% of the library has one in this group of screens.
UHRF1 binding – blocks human UHRF1 binding to methylated DNA | UHRF1 binding to methylated oligo, TR-FRET | inhibition, % at 4.4 µM | 0.75% of 370,000 active | AID 687016; in the data active = inhibition above about 21%;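 also: UHRF1 SRA domain binding a hemimethylated CpG hairpin DNA probe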
MBD2 DNA inh – blocks human MBD2 binding to methylated DNA; inhibition, % at 4.4 µM; 0.31% of 370,000 active; TR-FRET, MBD2 binding to methylated oligonucleotide; in the data active = inhibition above about 13%
Target sequence (Q9UBB5 whole entry, looked up): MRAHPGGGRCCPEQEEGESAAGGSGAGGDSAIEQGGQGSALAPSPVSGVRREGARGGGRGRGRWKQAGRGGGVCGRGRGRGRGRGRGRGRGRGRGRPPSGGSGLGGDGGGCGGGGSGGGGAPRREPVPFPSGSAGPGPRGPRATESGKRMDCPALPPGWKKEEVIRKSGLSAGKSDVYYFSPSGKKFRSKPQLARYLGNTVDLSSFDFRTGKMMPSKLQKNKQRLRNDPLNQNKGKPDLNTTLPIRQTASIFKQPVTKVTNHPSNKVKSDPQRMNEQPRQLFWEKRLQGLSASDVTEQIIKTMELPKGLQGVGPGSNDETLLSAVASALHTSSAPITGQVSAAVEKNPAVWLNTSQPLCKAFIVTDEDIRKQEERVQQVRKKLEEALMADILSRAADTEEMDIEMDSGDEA
PRMT1 inh – inhibitors of human PRMT1; inhibition, % at 2.79 µM; 1.3% of 370,000 active; recombinant PRMT1, activity-based probe fluorescence polarization;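 active = inhibition above about 21% made by adding two undisclosed values, limit read from the data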
LEDGF integ inh – blocks HIV-1 LEDGF/p75-dependent DNA integration | TR-FRET IN-LEDGF/p75 DNA integration, Eu/Cy5 | inhibition, % at 3.7 µM | 0.64% of 370,000 active | AID 743269;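 active = inhibition above the screen-wide mean plus 3 SD, cut at about 13% in these data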;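 also: signal is the Cy5 over europium emission ratio at 671 and 618 nm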
PRMT1 inh conf – confirmation of human PRMT1 inhibitors; shares compounds with PRMT1 inh; recombinant His-PRMT1, activity-based probe fluorescence polarization; inhibition, % at 2.79 µM; 42% of 3,300 active;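 active = mean inhibition across replicates above the hit cutoff derived for the earlier primary screen, cut at about 22% in these data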
Large screens that a line does not name were inactive (follow-up assays come after a bar, where shown).

Cc1cccc(C=Nc2ccc3c4c(cccc24)CC3)c1O	PRMT1 inh 36 | PRMT1 inh conf inactive
Cc1cccc(C(=O)OCC(=O)NC(C)CCc2ccccc2)c1 (configuration not stated)	none
CCOC(=O)c1c(N2C(=O)C3C4C=CC(O4)C3C2=O)sc2c1CCCC2 (configuration not stated)	PRMT1 inh 82 | PRMT1 inh conf 56
O=C1CCCCCCC1Sc1ccccc1[N+](=O)[O-] (configuration not stated)	PRMT1 inh 29.6 | PRMT1 inh conf inactive
CC1(C(=O)CSc2nc3ccccc3s2)CCC(=O)O1 (configuration not stated)	PRMT1 inh 28.9 | PRMT1 inh conf 22.1
O=C(NCc1ccncc1)[C@@H]1CCCN1C(=O)[C@H]1CCCN1C(=O)c1cccc2ccccc12	none
O=Cc1s/c(=N\S(=O)(=O)c2ccccc2)n(CCCCl)c1Cl	PRMT1 inh 43.2 | PRMT1 inh conf 37.2
CCOC(=O)C1=C(C)OC(N)=C(C#N)C1c1cc(Cl)c(OCC(N)=O)c(OC)c1 (configuration not stated)	none
CCOC(=O)C1=C(C)N=c2s/c(=C\c3ccc(C(=O)O)cc3)c(=O)n2C1c1ccc(F)cc1 (configuration not stated)	none
C[C@H]1CN([C@@H](C)CO)C(=O)CCCn2nncc2CO[C@@H]1CN(C)C(=O)c1ccccc1	none
CC(C)NC(=O)c1cc(-c2ccco2)nn1-c1ccc(Cl)cc1	PRMT1 inh 31 | PRMT1 inh conf inactive
Cc1ccc(-c2cc(-c3ccc(F)cc3)c(C#N)c(N)n2)o1	PRMT1 inh 46 | PRMT1 inh conf inactive
CN(C)C(=O)c1ccc(NC(=O)CN2C(=O)NC3(CCCc4ccccc43)C2=O)cc1 (configuration not stated)	none
Clc1ccc(-c2nnc3n2N=C(c2ccc(-c4ccccc4)cc2)CS3)cc1	none
CCc1nc2c(OCCC3CCCCC3)cccn2c1N(C)C(=O)c1ccc(C)cc1	none
NC(=O)C1CCN(C2CC(=O)N(Cc3cccs3)C2=O)CC1 (configuration not stated)	PRMT1 inh 73.6 | PRMT1 inh conf inactive
CCOc1ccc(S(=O)(=O)NCCC(=O)N2CC(C)CC(C)C2)cc1 (configuration not stated)	none
O=C(NC(=S)NC(=O)c1ccccc1F)c1ccccc1F	PRMT1 inh 28.1 | PRMT1 inh conf inactive
Cc1ccc(-c2cc(-c3ccc(Cl)cc3)c(C#N)c(N)n2)o1	PRMT1 inh 42 | PRMT1 inh conf 63
Cc1ccc(SC(CC(=O)c2ccc(F)cc2)C(=O)O)cc1 (configuration not stated)	PRMT1 inh 81.9 | PRMT1 inh conf 79.0
Cc1cc(C)c2c(=O)n(CC(=O)Nc3cccc(F)c3)sc2n1	PRMT1 inh 90 | PRMT1 inh conf 84
CCOc1cc(-c2cc(-c3ccc(C)o3)nc(N)c2C#N)ccc1O	none
COc1ccccc1NC(=O)COC(=O)CCS(=O)(=O)c1ccc(C)cc1	none
CN(c1ccc(C(=O)Nc2ccc3c(c2)n(C)c(=O)n3C)cc1)S(C)(=O)=O	none
O=C(c1cc(Cl)cc(Cl)c1)N1CC[C@H]2[C@H](CCCN2Cc2ccc(F)cc2)C1	none
CC(=O)CSc1cc(-c2ccccc2)nc2ncnn12	PRMT1 inh 28.2 | PRMT1 inh conf 37.0
O=c1oc2c(-c3cccc(F)c3)cc(O)cc2s1	PRMT1 inh 36.1 | PRMT1 inh conf inactive
CCOc1cc(N2CCOCC2)c(OCC)cc1NC(=O)[C@H](C)NC(=O)c1ccco1	none
Cc1sc(NC(=O)CSc2nnc(C)c(=O)[nH]2)c(C#N)c1C	PRMT1 inh 26.6 | PRMT1 inh conf 23.7
COc1ccc(C(=O)NCc2ccco2)cc1S(=O)(=O)NC1CC1	none
Cc1noc(C)c1C(=O)OC(C)C(=O)c1c[nH]c2ccccc12 (configuration not stated)	none
COc1ccc(NC(=O)C(C)(C)Oc2ccc(Cl)cc2)cn1	none
CCc1nc2ccc(C(=O)NCC3CCCCC3)cn2c1N(CCC(C)C)CCN(C)C	none
Oc1ccc(N2CCN(Cc3ccc(OCCCN4CCCCC4)cc3)CC2)cc1	PRMT1 inh 28 | PRMT1 inh conf inactive
Cc1cc(NC(=O)c2cc(-c3ccncc3)nc3ccccc23)ccc1Br	none
CCCCCC[N+](C)(C)CCSSCC[N+](C)(C)CCCCCC	PRMT1 inh 90.6 | PRMT1 inh conf 55.6
CC(C)(C)c1nnc(SCC(=O)Nc2ccc(N3CCCCC3)cc2)n1N	none
Cc1ccccc1N/N=C/c1sc(=O)n(Cc2cccc(C(=O)O)c2)c1Cl	PRMT1 inh 75.3 | PRMT1 inh conf inactive
CN(C)CCCn1c(NC(=O)C2CCCCC2)nc2ccccc21	none
Cc1ccc(Nc2c(-c3ccc(C)o3)nc3cnccn23)cc1	PRMT1 inh 57.8 | PRMT1 inh conf inactive
Cc1cc(C)c2c(=O)n(CC(=O)Nc3ccc(Cl)cc3)sc2n1	PRMT1 inh 91 | PRMT1 inh conf 84
CCOC(=O)c1cc(-c2ccccc2)sc1NC(=O)CN1C(=O)NC(CC)(c2ccccc2)C1=O (configuration not stated)	none
CC(=O)Nc1ccc(NC(=O)CC2SC(=O)N(CC(=O)c3ccccc3)C2=O)cc1 (configuration not stated)	PRMT1 inh 28.6 | PRMT1 inh conf inactive
CCN1CCN(C(=O)N2CCOCC2)CC1	none
Cc1nnc(SCC2=C(C(=O)O)N3C(=O)C(NC(=O)Cn4cnnn4)C3SC2)s1 (configuration not stated)	none
Cc1noc(C)c1C(=O)NCC(=O)Nc1ccccc1Br	none
Cc1c(C2Nc3ccccc3NC3=C2C(=O)CC(C)(C)C3)cnn1C (configuration not stated)	PRMT1 inh 27 | PRMT1 inh conf inactive
C=CCn1c(-c2ccc(OC)cc2)csc1=Nc1c(C)n(C)n(-c2ccccc2)c1=O	none
S=P(N1CC1)(N1CC1)N1CC1	PRMT1 inh 39.6 | PRMT1 inh conf inactive
NS(=O)(=O)c1ccc(NC2=CC(c3ccc([N+](=O)[O-])cc3)N(c3ccc(S(N)(=O)=O)cc3)C2=O)cc1 (configuration not stated)	PRMT1 inh 26.6 | PRMT1 inh conf inactive
S=c1cnc2ccccc2[nH]1	PRMT1 inh 40 | PRMT1 inh conf inactive
COc1ccc(-n2c(SCC(=O)NCC3CCCO3)nc3ccccc3c2=O)cc1Cl (configuration not stated)	none
COc1ccc(N2C(=O)CC(Sc3nnnn3-c3ccc(F)cc3)C2=O)cc1 (configuration not stated)	PRMT1 inh 50.7 | PRMT1 inh conf 64.2
Cc1nc2sc(C(=O)Nc3ccccc3)c(N)c2c(C)c1[N+](=O)[O-]	none
CC(=O)c1cc(F)ccc1OCC(=O)N1CCCc2ccccc21	none
CCC(=O)/C=C1\Sc2ccc(OC)cc2N1CC	PRMT1 inh 52 | PRMT1 inh conf inactive
CCCC[n+]1c(C)sc2cc(OC)ccc21	PRMT1 inh 30 | PRMT1 inh conf inactive
O=C(O)c1ccc(/C=C2\SC(=S)N(NC(=O)c3ccccc3[N+](=O)[O-])C2=O)cc1	PRMT1 inh 28.9 | PRMT1 inh conf inactive
CCOc1cc(/C=C2\CCCc3c2nc2ccccc2c3C(=O)O)ccc1OC	PRMT1 inh 116.9 | PRMT1 inh conf inactive
COc1cccc(/C=C2\Oc3cc(OCC(=O)N4CCCC4)ccc3C2=O)c1OC	none
